# According to PMC7862700, “An all-to-all approach to the identification of sequence-specific readers for epigenetic DNA modifications on cytosine”:
# Columns and labels:
# Assay in all cases: DAPPL (digital affinity profiling via proximity ligation, sequencing); 10 mM Tris-HCl pH 7.5, 50 mM NaCl, 1 mM DTT, 4% glycerol, room temperature, 30 min; GST-TFs on glutathione beads, 16-mer random dsDNA library, 0.1% formaldehyde crosslink after washing; high values mean tight binding
# Settings in all cases: protein: recombinant; tags: N-terminal GST; dsDNA, one strand shown
# ELK4 = biological target: T1, ELK4 (Homo sapiens, UniProt P28324-2 1-405)
# T1 sequence: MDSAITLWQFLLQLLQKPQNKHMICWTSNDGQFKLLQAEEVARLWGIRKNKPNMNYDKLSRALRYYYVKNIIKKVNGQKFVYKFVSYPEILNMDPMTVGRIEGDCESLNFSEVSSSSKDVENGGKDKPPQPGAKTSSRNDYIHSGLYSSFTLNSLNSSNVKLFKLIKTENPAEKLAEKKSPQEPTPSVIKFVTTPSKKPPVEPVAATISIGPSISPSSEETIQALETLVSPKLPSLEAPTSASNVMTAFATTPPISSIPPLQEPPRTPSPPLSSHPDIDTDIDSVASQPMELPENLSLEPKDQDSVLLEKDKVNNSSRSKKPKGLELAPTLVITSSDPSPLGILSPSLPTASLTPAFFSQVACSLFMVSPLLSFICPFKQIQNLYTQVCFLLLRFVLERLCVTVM
# Summary of the method: (§1)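 In yeast, human transcription factors were expressed with a GST fusion, then pulled down on glutathione beads and given DNA barcodes. Pooled with a tag-only sample, they were exposed to 200 nmole of a 16-mer random double-stranded DNA library (Tris/NaCl/DTT/glycerol buffer, room temperature, 30 min), washed, crosslinked with 0.1% formaldehyde, proximity-ligated using BsaI/T4 ligase for 1 h at 37 °C, PCR-amplified and read on an Illumina NextSeq500. Each hexamer's frequency of reads for a factor, divided by the matching frequency for the tag-only sample, gives the binding signal.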
# SPI1 = SPI1 (Homo sapiens, UniProt P17947 1-270)
# Summary of the method: as §1
# SPIB = SPIB (Homo sapiens, UniProt Q01892 1-262)
# Summary of the method: as §1
# FEV = biological target: T2, FEV (Homo sapiens, UniProt Q99581 1-238)
# T2 sequence: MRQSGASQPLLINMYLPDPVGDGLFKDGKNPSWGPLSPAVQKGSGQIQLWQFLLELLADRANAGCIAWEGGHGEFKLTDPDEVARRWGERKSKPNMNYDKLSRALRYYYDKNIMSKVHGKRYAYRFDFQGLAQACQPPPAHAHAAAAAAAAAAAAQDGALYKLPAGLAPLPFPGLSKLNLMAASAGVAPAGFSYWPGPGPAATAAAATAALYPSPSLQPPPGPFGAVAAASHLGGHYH
# Summary of the method: as §1
# ELF4 = ELF4 (Homo sapiens, UniProt Q99607 1-663)
# Summary of the method: as §1
# ETV2 = biological target: T3, ETV2 (Homo sapiens, UniProt O00321 1-342)
# T3 sequence: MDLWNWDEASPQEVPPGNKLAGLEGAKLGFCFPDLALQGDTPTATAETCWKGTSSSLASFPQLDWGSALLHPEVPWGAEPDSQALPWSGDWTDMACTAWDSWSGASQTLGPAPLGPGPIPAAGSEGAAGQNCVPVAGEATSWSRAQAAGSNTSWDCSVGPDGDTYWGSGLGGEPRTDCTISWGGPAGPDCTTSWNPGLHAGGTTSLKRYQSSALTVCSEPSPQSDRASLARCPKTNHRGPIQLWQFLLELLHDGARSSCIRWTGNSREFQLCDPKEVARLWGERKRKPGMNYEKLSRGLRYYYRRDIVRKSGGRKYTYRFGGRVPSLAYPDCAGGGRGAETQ
# Summary of the method: as §1
# ERF = biological target: T4, ERF (Homo sapiens, UniProt P50548 1-548)
# T4 sequence: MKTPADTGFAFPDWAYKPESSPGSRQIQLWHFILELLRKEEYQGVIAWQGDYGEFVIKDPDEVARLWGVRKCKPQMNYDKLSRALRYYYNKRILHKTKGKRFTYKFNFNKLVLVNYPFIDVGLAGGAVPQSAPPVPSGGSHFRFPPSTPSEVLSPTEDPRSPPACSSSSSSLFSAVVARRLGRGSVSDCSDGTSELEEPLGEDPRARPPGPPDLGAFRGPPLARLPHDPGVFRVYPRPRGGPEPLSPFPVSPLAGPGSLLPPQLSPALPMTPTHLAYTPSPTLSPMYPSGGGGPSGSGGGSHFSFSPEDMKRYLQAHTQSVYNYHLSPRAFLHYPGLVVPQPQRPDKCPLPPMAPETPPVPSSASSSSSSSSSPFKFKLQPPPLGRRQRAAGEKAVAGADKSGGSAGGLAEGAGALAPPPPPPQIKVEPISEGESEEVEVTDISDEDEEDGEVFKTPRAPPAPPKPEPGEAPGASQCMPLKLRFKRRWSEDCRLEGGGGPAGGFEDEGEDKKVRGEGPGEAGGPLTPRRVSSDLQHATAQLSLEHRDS
# Summary of the method: as §1
# ETS2 = biological target: T5, ETS2 (Homo sapiens, UniProt P15036 1-469)
# T5 sequence: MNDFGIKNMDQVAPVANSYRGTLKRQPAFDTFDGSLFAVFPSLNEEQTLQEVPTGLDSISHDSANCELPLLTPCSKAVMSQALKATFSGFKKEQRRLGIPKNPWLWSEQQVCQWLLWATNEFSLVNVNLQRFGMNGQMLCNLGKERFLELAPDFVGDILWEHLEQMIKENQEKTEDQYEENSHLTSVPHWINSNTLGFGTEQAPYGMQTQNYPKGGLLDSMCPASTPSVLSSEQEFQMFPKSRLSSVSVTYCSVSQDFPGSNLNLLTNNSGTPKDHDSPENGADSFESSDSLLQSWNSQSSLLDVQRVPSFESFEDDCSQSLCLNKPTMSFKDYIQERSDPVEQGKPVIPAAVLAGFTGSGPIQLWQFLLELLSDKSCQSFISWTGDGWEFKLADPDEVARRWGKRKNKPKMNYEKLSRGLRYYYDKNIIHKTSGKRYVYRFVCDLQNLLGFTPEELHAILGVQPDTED
# Summary of the method: as §1
# ELK1 = biological target: T6, ELK1 (Homo sapiens, UniProt P19419 1-428)
# T6 sequence: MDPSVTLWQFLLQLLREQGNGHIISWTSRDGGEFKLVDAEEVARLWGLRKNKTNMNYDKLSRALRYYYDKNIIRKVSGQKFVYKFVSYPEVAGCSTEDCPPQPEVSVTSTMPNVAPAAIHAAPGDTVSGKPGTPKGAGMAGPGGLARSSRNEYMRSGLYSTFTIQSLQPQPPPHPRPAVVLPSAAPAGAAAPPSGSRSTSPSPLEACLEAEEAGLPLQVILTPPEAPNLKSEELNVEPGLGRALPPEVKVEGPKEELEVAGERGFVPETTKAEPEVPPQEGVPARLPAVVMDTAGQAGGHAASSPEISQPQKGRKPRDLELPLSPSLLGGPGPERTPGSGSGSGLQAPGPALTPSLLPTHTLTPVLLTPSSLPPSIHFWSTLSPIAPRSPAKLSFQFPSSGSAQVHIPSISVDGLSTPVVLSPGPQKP
# Summary of the method: as §1
# GABPA = biological target: T7, GABPA (Homo sapiens, UniProt Q06546 1-454)
# T7 sequence: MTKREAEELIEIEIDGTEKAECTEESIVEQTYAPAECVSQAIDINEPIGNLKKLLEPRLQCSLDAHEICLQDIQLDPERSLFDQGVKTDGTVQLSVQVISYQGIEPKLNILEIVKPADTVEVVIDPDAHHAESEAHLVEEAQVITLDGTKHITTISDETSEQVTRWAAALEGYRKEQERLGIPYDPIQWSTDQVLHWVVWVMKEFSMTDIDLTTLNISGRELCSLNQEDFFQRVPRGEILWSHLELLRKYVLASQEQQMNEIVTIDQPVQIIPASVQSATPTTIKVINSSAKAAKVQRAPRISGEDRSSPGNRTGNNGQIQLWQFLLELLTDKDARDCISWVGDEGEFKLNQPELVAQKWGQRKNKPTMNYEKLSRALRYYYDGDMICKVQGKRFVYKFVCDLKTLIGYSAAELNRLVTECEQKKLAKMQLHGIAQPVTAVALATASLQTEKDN
# Summary of the method: as §1
# ERG = biological target: T8, ERG (Homo sapiens, UniProt P11308 1-479)
# T8 sequence: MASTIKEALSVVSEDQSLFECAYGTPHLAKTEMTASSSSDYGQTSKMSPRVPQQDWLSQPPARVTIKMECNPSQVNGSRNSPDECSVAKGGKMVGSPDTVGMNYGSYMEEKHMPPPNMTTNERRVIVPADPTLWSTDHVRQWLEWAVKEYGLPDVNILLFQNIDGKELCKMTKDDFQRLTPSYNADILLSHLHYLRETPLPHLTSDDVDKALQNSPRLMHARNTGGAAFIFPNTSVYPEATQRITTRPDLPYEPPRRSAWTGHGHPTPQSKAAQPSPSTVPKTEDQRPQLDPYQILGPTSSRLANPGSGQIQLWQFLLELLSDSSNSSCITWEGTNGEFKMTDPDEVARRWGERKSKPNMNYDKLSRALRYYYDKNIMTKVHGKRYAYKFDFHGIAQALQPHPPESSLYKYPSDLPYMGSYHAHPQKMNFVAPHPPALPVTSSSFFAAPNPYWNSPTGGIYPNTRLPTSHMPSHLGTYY
# Summary of the method: as §1
# EHF = biological target: T9, EHF (Homo sapiens, UniProt Q9NZC4 1-300)
# T9 sequence: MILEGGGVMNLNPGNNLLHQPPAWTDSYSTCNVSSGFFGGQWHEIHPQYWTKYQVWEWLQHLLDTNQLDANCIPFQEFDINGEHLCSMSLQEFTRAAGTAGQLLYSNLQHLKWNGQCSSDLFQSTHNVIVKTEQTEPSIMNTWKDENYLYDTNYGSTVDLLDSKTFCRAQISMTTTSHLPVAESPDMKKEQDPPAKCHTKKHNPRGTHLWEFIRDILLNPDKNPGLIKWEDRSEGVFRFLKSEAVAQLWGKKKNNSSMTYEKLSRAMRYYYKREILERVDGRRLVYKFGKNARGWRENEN
# Summary of the method: as §1
# ETV1 = ETV1 (Homo sapiens, UniProt P50549 1-477)
# Summary of the method: as §1
# ETV3L = biological target: T10, ETV3L (Homo sapiens, UniProt Q6ZN32 1-361)
# T10 sequence: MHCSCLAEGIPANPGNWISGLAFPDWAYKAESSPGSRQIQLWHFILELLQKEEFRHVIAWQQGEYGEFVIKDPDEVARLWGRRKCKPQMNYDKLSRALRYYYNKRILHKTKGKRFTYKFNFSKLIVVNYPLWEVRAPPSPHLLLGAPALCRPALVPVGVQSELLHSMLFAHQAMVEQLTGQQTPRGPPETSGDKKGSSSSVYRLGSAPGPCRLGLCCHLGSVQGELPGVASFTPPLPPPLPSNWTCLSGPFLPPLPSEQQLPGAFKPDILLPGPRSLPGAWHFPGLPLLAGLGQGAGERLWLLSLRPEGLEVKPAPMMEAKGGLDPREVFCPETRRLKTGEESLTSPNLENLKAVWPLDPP
# Summary of the method: as §1
# ETV7 = biological target: T11, ETV7 (Homo sapiens, UniProt Q9Y603 1-341)
# T11 sequence: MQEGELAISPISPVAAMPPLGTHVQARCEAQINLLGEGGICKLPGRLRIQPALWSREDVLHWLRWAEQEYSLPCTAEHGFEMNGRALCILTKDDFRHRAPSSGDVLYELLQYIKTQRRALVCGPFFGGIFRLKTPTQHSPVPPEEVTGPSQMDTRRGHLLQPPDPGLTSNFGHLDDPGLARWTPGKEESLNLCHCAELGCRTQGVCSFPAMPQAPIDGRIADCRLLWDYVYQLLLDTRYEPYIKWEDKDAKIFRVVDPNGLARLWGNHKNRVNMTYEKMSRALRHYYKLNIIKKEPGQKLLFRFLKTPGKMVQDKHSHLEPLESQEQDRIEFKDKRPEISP
# Summary of the method: as §1
# ELF5 = biological target: T12, ELF5 (Homo sapiens, UniProt Q9UKW6-2 1-255)
# T12 sequence: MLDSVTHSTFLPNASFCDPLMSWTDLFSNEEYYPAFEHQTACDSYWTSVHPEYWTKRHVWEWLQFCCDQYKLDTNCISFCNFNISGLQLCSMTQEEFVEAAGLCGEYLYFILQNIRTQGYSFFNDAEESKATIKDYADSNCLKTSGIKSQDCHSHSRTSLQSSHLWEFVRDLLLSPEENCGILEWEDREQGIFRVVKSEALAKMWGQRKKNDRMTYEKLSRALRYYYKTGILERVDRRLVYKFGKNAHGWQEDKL
# Summary of the method: as §1
# SPIB, sequence (Q01892 whole entry): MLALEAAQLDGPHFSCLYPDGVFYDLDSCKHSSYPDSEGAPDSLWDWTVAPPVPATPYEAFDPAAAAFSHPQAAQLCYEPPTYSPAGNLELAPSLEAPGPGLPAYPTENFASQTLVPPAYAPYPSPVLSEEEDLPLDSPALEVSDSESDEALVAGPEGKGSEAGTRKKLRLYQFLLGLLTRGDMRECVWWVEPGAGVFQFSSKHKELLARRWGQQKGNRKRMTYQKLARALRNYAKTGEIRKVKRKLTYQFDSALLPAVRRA
# ETV1, sequence (P50549 whole entry): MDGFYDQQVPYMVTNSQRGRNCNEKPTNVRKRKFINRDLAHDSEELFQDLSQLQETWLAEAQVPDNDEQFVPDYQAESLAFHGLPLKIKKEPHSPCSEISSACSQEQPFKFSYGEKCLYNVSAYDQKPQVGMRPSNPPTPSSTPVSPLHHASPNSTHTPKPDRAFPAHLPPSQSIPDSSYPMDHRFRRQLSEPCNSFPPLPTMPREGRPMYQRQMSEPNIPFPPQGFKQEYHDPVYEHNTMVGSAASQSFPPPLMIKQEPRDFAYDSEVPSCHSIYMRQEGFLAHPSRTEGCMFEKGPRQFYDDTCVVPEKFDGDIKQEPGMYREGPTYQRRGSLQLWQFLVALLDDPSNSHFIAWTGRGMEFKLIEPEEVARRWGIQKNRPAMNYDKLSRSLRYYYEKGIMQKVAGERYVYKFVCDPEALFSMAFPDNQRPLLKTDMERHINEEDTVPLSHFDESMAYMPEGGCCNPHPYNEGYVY
# ELF4, sequence (Q99607 whole entry): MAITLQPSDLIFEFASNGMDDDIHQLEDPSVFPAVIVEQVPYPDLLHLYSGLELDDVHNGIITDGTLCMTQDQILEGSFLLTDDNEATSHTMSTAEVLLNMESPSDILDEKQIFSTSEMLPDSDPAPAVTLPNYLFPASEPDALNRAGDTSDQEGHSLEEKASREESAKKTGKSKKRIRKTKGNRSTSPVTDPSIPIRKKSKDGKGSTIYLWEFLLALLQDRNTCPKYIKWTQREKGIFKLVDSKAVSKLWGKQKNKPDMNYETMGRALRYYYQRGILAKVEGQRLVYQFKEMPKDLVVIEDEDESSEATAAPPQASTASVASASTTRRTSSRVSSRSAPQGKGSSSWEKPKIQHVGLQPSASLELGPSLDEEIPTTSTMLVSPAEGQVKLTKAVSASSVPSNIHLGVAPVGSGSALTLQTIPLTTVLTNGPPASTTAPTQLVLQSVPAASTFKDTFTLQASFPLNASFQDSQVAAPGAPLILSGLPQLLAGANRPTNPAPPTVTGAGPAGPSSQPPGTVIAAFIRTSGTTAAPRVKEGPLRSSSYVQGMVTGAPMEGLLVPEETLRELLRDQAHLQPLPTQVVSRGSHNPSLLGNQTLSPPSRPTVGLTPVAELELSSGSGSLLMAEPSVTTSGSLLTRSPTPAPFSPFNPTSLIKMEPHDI
sequence,measurement,setting,value
ATAGTG,binding signal,ELK4,"1.06 fold enrichment (6-mer frequency, TF over GST control)"
GTTAGC,binding signal,SPI1,"1.01 fold enrichment (6-mer frequency, TF over GST control)"
same,binding signal,SPIB,"1 fold enrichment (6-mer frequency, TF over GST control)"
same,binding signal,FEV,"1 fold enrichment (6-mer frequency, TF over GST control)"
same,binding signal,ELF4,"1.06 fold enrichment (6-mer frequency, TF over GST control)"
same,binding signal,ETV2,"1.17 fold enrichment (6-mer frequency, TF over GST control)"
same,binding signal,ERF,"1.02 fold enrichment (6-mer frequency, TF over GST control)"
same,binding signal,ETS2,"1.01 fold enrichment (6-mer frequency, TF over GST control)"
GATTGC,binding signal,ELK1,"1.06 fold enrichment (6-mer frequency, TF over GST control)"
same,binding signal,GABPA,"1.04 fold enrichment (6-mer frequency, TF over GST control)"
same,binding signal,ERG,"1.01 fold enrichment (6-mer frequency, TF over GST control)"
same,binding signal,EHF,"1.02 fold enrichment (6-mer frequency, TF over GST control)"
same,binding signal,SPIB,"1.05 fold enrichment (6-mer frequency, TF over GST control)"
same,binding signal,ELK4,"1.04 fold enrichment (6-mer frequency, TF over GST control)"
same,binding signal,ETV2,"1.09 fold enrichment (6-mer frequency, TF over GST control)"
same,binding signal,ETV1,"1.02 fold enrichment (6-mer frequency, TF over GST control)"
same,binding signal,ERF,"1.02 fold enrichment (6-mer frequency, TF over GST control)"
same,binding signal,ETV3L,"1.02 fold enrichment (6-mer frequency, TF over GST control)"
same,binding signal,ETV7,"1.03 fold enrichment (6-mer frequency, TF over GST control)"
same,binding signal,ELF5,"1 fold enrichment (6-mer frequency, TF over GST control)"
